Molecules are shown by their SMILES.

Test [1] deals with Focal adhesion kinase 1 (Homo sapiens) (UniProt Q05397). To be noted: at 10 µM.
In test [2] the target is Fibroblast growth factor receptor 1 (Homo sapiens) (UniProt P11362). The note with it: at 1 µM.
Test [3] shares this target. The note with it: at 10 µM.
Test [4] has as its target Fibroblast growth factor receptor 2 (Homo sapiens) (UniProt P21802). The note with it: at 1 µM.
For test [5] the target is unchanged. The note with it: at 10 µM.
Test [6] has as its target Fibroblast growth factor receptor 3 (Homo sapiens) (UniProt P22607). The note with it: at 1 µM.
For test [7] the target is unchanged. The note with it: at 10 µM.
Test [8] deals with Fibroblast growth factor receptor 4 (Homo sapiens) (UniProt P22455). To be noted: at 1 µM.
The target is the same in test [9]. The note with it: at 10 µM.
For test [10], the target named is Tyrosine-protein kinase Fer (Homo sapiens) (UniProt P16591). To be noted: at 1 µM.
Test [11] shares this target. The note with it: at 10 µM.
Test [12] addresses Tyrosine-protein kinase Fes/Fps (Homo sapiens) (UniProt P07332). To be noted: at 1 µM.
Test [13] shares this target. The note with it: at 10 µM.
Test [14] addresses Tyrosine-protein kinase Fgr (Homo sapiens) (UniProt P09769). The note with it: at 1 µM.
Test [15] has the same target. The note with it: at 10 µM.
The target of test [16] is Vascular endothelial growth factor receptor 1 (Homo sapiens) (UniProt P17948). The note with it: at 1 µM.
For test [17] the target is unchanged. To be noted: at 10 µM.
Test [18] has as its target Receptor-type tyrosine-protein kinase FLT3 (Homo sapiens) (UniProt P36888). To be noted: at 1 µM.
Test [19] shares this target. The note with it: at 10 µM.
Test [20] has as its target Vascular endothelial growth factor receptor 3 (Homo sapiens) (UniProt P35916). To be noted: at 1 µM.

Chain of Receptor-type tyrosine-protein kinase FLT3 (Homo sapiens) (P36888 whole entry): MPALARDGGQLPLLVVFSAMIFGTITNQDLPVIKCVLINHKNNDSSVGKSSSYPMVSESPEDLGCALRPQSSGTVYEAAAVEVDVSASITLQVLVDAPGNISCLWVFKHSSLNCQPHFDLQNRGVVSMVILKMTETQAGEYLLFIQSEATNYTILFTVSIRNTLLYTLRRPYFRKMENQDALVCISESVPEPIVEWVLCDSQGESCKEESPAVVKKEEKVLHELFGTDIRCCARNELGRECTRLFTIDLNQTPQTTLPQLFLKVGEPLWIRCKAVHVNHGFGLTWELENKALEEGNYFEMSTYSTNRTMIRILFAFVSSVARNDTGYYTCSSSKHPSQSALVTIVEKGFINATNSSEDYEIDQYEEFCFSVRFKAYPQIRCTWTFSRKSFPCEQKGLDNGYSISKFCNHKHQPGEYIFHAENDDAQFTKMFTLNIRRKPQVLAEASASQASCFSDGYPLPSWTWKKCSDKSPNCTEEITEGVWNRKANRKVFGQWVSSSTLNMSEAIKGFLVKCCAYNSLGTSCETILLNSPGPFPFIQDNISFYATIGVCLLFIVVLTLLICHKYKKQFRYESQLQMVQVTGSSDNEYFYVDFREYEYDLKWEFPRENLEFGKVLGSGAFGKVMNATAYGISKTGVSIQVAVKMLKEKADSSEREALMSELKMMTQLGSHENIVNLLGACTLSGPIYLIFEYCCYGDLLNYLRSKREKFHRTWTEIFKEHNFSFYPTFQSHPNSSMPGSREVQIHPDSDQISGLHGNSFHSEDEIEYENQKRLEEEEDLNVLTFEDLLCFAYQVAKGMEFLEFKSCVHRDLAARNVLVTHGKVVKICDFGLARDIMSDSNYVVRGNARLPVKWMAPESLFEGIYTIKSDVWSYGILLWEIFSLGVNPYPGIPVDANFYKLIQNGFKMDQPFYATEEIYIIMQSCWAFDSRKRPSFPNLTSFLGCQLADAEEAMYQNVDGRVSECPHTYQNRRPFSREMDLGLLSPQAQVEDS
Chain of Tyrosine-protein kinase Fes/Fps (Homo sapiens) (P07332 whole entry): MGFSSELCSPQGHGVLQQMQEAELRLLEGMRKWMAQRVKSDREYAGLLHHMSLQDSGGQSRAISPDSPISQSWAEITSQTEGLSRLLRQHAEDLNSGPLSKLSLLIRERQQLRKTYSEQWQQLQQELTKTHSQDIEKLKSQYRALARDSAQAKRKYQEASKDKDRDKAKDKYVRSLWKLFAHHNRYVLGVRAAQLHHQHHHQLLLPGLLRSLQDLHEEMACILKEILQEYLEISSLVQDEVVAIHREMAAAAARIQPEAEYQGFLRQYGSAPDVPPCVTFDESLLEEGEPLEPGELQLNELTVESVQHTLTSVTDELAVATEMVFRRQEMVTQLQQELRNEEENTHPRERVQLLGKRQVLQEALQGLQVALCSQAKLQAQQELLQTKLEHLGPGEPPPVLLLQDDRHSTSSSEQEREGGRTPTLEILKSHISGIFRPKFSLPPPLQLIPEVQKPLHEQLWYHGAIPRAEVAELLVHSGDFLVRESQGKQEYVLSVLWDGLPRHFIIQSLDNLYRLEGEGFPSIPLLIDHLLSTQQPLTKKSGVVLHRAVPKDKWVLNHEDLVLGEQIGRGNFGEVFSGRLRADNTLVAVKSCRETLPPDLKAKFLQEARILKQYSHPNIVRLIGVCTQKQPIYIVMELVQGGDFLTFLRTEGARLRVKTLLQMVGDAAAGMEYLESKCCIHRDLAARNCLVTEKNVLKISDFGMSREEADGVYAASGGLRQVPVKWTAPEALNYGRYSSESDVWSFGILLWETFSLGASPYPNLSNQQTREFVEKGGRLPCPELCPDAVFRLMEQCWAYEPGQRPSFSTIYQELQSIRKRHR
Chain of Fibroblast growth factor receptor 3 (Homo sapiens) (P22607 23-806 limits assumed): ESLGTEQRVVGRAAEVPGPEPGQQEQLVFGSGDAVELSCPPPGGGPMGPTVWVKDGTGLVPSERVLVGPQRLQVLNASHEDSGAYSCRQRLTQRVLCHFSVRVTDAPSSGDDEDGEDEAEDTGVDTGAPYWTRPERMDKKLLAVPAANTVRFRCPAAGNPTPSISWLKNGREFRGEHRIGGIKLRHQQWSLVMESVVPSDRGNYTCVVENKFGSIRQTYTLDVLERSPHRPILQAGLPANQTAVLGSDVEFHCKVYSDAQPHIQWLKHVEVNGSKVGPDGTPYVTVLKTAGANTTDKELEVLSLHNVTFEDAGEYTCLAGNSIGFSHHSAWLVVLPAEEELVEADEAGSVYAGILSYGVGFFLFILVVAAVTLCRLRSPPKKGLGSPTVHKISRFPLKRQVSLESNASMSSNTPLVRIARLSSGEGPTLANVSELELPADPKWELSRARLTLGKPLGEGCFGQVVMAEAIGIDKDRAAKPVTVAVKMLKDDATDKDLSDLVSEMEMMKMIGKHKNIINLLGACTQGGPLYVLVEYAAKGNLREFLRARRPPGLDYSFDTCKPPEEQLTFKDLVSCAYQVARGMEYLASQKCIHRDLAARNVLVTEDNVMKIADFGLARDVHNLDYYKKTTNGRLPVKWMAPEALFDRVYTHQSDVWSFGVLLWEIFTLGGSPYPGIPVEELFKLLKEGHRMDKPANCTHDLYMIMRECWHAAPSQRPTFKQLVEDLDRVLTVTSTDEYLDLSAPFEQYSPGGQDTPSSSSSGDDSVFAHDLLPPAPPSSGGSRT
Chain of Fibroblast growth factor receptor 4 (Homo sapiens) (P22455 22-802 limits assumed): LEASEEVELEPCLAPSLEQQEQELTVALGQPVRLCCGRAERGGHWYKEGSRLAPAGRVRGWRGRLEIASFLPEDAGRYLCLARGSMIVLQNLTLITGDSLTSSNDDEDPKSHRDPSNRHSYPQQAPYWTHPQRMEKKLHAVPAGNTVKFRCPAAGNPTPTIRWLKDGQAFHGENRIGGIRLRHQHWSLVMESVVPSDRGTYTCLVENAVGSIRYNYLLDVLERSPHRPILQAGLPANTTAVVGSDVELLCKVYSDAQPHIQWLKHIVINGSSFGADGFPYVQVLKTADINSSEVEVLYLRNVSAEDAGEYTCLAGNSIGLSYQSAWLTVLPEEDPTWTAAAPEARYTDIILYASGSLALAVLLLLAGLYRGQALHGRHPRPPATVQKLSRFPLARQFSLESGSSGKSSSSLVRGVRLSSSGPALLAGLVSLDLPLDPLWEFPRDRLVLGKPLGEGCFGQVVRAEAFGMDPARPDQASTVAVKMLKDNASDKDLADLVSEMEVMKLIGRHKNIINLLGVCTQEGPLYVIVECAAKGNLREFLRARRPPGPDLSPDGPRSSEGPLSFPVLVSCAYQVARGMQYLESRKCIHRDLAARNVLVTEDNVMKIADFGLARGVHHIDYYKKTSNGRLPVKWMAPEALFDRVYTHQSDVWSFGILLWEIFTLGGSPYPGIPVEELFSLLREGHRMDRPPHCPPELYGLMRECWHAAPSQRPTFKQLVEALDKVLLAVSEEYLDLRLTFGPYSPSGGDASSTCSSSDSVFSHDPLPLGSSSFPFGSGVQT
Chain of Tyrosine-protein kinase Fer (Homo sapiens) (P16591 whole entry, looked up): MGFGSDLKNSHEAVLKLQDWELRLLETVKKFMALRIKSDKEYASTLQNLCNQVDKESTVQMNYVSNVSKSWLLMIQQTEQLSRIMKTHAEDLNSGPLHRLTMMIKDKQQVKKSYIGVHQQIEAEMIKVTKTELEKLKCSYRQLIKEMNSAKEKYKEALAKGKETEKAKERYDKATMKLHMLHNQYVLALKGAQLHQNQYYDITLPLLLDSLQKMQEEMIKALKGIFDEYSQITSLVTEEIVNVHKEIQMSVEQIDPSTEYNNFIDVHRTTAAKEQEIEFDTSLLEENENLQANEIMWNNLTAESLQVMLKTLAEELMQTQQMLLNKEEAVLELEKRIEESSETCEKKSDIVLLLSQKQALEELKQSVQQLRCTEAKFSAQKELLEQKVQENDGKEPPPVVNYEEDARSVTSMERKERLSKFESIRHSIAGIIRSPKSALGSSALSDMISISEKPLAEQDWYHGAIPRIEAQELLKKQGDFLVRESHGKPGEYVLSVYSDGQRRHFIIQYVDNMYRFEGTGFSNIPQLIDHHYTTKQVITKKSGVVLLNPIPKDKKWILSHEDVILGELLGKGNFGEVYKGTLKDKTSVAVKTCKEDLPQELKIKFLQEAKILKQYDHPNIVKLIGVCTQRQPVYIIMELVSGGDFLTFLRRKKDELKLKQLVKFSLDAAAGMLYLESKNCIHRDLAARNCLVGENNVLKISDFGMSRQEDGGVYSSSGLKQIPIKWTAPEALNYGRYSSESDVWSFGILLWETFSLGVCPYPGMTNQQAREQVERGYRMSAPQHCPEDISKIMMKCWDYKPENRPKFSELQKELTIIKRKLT
Chain of Fibroblast growth factor receptor 1 (Homo sapiens) (P11362 22-822 limits assumed): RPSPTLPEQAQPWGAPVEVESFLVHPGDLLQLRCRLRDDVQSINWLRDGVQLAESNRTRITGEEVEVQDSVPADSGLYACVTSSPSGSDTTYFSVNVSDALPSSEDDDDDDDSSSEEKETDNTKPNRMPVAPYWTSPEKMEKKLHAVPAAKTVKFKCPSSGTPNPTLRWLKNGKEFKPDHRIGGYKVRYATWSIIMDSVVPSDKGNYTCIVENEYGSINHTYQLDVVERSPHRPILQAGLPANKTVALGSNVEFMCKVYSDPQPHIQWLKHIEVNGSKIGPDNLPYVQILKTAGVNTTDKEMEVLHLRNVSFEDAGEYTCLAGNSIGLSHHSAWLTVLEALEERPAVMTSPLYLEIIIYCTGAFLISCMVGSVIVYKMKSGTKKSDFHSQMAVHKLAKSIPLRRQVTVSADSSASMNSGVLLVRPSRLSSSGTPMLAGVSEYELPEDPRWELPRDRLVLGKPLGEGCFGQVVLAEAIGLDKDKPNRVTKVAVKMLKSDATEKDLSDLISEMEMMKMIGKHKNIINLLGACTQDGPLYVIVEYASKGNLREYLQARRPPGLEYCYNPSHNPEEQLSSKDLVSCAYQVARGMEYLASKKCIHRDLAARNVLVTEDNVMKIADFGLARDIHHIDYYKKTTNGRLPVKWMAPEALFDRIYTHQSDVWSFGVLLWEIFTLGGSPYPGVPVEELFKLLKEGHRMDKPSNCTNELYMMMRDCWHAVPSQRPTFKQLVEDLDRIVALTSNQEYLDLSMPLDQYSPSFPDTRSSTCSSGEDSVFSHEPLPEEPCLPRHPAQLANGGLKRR

As a reminder, the residual activity is the signal under treatment as a percentage of the control signal. As to `COc1cc2ncnc(Nc3ccc(OCc4ccccc4)cc3)c2cc1OC`, the residual activity in [1] is 81%; in test [2] it was 88%; in test [3], 69%; in [4], 100%; in test [5] it was 109%; in [6] it was 97%. Besides, the residual activity was 100% in test [7]; 122% in test [8]; 99% in test [9]; 111% in test [10]; 98% in [11]; 131% in test [12]. The residual activity in test [13] worked out at 97%; in test [14] it was 67%; in [15] it was 42%; in [16], 57%; in [17], 27%; in [18], 40%. The values for the residual activity in test [19] and in test [20] were 24% and 6%, respectively.
`O=[N+]([O-])/C=C/c1ccc2c(c1)OCO2`: the residual activity was determined as 72% in [1]; 115% in test [2]; 94% in [3]; 108% in [4]; 97% in test [5]; 104% in test [6]. Moreover, the residual activity was 107% in [7]; 135% in test [8]; 104% in test [9]; 114% in test [10]; 98% in [11]; 113% in test [12]. Besides, the residual activity in [13] was 77%; in test [14] it was 90%; in [15], 92%; in test [16], 97%; in [17], 91%; in test [18], 95%. Further, the residual activity in test [19] came out at 69%; in test [20], 88%.
In the case of `CC(C)[C@H](CO)Nc1nc(Nc2cccc(Cl)c2)c2ncn(C(C)C)c2n1`, the residual activity in test [1] is 13%; in test [2] it was 98%; in test [3], 15%; in [7], 56%; in [8], 118%; in test [10], 90%. Also, the residual activity in test [11] stood at 26%; in [12], 79%; in [13], 19%; in test [14], 23%; in [15] it was 0%; in test [16], 88%. Further, the residual activity turned out to be 43% in test [17], 17% in test [18], 2% in test [19] and 42% in test [20].
On to `CN[C@@H]1C[C@H]2O[C@@](C)([C@@H]1OC)n1c3ccccc3c3c4c(c5c6ccccc6n2c5c31)C(=O)NC4`, for which the residual activity in [16] is 0%; in [17], -1%; in test [18], -1%; in test [19], -1%.
As to `c1cc(-c2cnn3cc(-c4ccc(OCCN5CCCCC5)cc4)cnc23)ccn1`, the residual activity in test [2] stood at 47%; in test [3], 5%; in test [9], 72%; in [12], 87%; in test [13] it was 31%; in [14], 28%. Further, the residual activity in [15] is 2%; in test [16] it was 0%; in [17] it was 0%; in test [18], 0%; in test [19], -1%; in test [20], 1%.
For `COC(=O)[C@@]1(O)C[C@H]2O[C@]1(C)n1c3ccccc3c3c4c(c5c6ccccc6n2c5c31)C(=O)NC4`, the residual activity in test [1] was found to be 5%; in test [2], 10%; in test [3], 11%; in test [4], 20%; in [5], 2%; in [6] it was 17%. For the same molecule, the residual activity in [7] came out at 2%; in test [8], 88%; in test [9], 36%; in test [10] it was 2%; in [11], 0%; in test [12], 7%. Moreover, the residual activity in test [13] is 1%; in test [14], 3%; in test [15], -1%; in test [16], 0%; in test [17], 0%; in [18] it was 0%. Further, the residual activity in [19] turned out to be 1%; in [20], 0%.
As for `COc1cc(OC)c(/C=C2\C(=O)Nc3ccccc32)c(OC)c1`, the residual activity in test [1] was determined as 81%; in test [2] it was 107%; in test [3] it was 88%; in test [4], 102%; in test [5], 90%; in test [10] it was 97%. In addition, the residual activity is 94% in [11]; 102% in test [12]; 92% in test [13]; 86% in test [14]; 76% in test [15]; 92% in test [16]. Besides, the residual activity in test [17] is 94%; in [18], 83%; in test [19] it was 72%; in test [20], 76%.
Consider `CC(C)(C)c1cc(C=C(C#N)C#N)cc(Br)c1O`, for which the residual activity is 104% in [1]; 108% in test [2]; 99% in [4]; 105% in test [5]; 126% in test [6]; 99% in test [7]. Further, the residual activity in test [8] was 118%; in [9], 102%; in test [10], 120%; in test [11], 107%; in test [12], 125%; in [13], 98%. Further, the residual activity in test [14] amounted to 113%; in [15], 96%; in test [16] it was 102%; in test [17], 82%; in [20], 96%.
For the molecule `N/C(=N\[N+](=O)[O-])N/N=C\c1ccc(-c2cccc([N+](=O)[O-])c2)o1`, the residual activity in [5] came out at 92%; in [6], 95%; in test [7] it was 92%; in [16] it was 86%; in test [17], 72%; in [18], 73%. The residual activity in [19] turned out to be 48%; in [20] it was 58%.
